# ARNT-TACC3 inh: disruptors of ARNT/TACC3 protein interaction, primary screen, biochemical, AlphaScreen, single concentration; AlphaScreen His-ARNT PAS-B/GST-TACC3 binding, luminescence; TACC3 fragment carries E629A point mutation; inhibition, % at 9.99 µM; 390,000 compounds, 0.66% hits;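 active means mean inhibition of replicates at least 50% and at least half of replicates each reaching 50%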;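 further: 0% = complete ARNT plus TACC3 wells and 100% = ARNT alone without TACC3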
# HGIII-sPLA2 inh: human group III sPLA2 inhibitors, primary screen, biochemical, QFRET, BODIPY PC-A2 liposome substrate; QFRET BODIPY PC-A2 liposome hydrolysis, fluorescence; inhibition, % at 12.2 µM; 370,000 compounds, 0.56% hits;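 active means inhibition above mean plus 3 SD of compounds lying within the high and low control bounds, cut at about 19% in these data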;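 further: 0% = median of test compound wells and 100% = no enzyme DMSO wells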
# Target sequence (Q9NZ20 whole entry, looked up): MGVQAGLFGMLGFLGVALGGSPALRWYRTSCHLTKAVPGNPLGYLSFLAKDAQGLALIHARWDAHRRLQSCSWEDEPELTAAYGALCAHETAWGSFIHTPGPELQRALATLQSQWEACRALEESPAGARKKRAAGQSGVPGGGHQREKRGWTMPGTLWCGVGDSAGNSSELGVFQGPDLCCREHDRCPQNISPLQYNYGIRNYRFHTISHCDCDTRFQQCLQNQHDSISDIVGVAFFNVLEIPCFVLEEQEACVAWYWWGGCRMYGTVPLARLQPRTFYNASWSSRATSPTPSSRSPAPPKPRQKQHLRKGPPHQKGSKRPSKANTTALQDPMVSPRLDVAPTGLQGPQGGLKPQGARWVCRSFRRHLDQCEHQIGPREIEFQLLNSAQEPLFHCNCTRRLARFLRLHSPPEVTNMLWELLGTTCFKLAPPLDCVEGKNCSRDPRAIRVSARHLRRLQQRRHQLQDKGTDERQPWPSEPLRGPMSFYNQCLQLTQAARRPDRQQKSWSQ
# Rin1 Abl inh: inhibitors of Rin1-Abl protein binding, primary screen, biochemical, TR-FRET | Tyrosine-protein kinase ABL1 (Homo sapiens) + Ras and Rab interactor 1 (Homo sapiens), … | inhibition, % at 7.35 µM | 360,000 compounds, 0.4% hits; in the data active means inhibition above about 5%, passing the limit was not always enough
# AI-2 QS modul: Vibrio harveyi AI-2 quorum sensing modulators, primary screen, JMH597 strain, luminescence/OD600 ratio; 300,000 compounds, 0.4% hits; activity change, % at 7.5 µM; Vibrio harveyi JMH597 AI-2 luminescence/OD600 ratio, 9 h; active compounds read low; strain lacks LuxN and CqsS sensors; 0 = neutral-control median; AID 2094, 2009; in the data active means activity change below about -75%, passing the limit was not always enough;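 further: luminescence divided by OD600 gain over 9 h not by final OD600 alone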
# hGIII sPLA2 conf: human group III sPLA2 inhibitors, confirmation, biochemical, QFRET, triplicate; shares compounds with HGIII-sPLA2 inh; recombinant hGIII-sPLA2, BODIPY PC-A2 QFRET fluorescence; inhibition, % at 12.2 µM; 2,000 compounds, 34% hits; AID 743280, 2014;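 active means mean inhibition across triplicates above the hit cutoff set in the earlier primary screen, cut at about 19% in these data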;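 further: 0% = enzyme with DMSO and 100% = DMSO wells lacking enzyme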
# BODIPY interf: 535nm fluorescence optical interference, confirmation, artefact control for HGIII-sPLA2 inhibitor project, biochemical, QFRET. shares compounds with HGIII-sPLA2 inh. AID 743282, 2014. 2,000 compounds, 8.5% hits. inhibition, % at 12.2 µM. BODIPY FL product fluorescence interference;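 active means average inhibition above the solvent-only control mean plus 3 SD, cut at about 6% in these data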;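 further: 0% = DMSO with substrate plus product and 100% = DMSO with substrate alone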
# * = called active by the depositor; . = no result given. In the library only some 1.5% were active in any assay of this set; here they are far more common.
SMILES,ARNT-TACC3 inh,HGIII-sPLA2 inh,Rin1 Abl inh,AI-2 QS modul,hGIII sPLA2 conf,BODIPY interf
CC(C)CC#Cc1cnc2c(c1)C(=O)N([C@H](C)CO)C[C@@H](C)[C@@H](CN(C)C(=O)c1ccc3c(c1)OCO3)O2,-3,.,.,.,.,.
O=C(NCC[C@@H]1CC[C@@H](NC(=O)C2CCCCC2)[C@H](CO)O1)c1ccc(F)cc1,7,.,.,.,.,.
Cc1cccc(C)c1NC(=O)C(c1ccc(-c2ccccc2)cc1)n1c(=O)c(-c2ccco2)nc2ccccc21 (stereo not drawn),.,20*,.,.,13,-12
COc1ccc(S(=O)(=O)N(C)C[C@H]2OCCCC[C@H](C)Oc3ccc(NC(=O)NC(C)C)cc3C(=O)N([C@H](C)CO)C[C@@H]2C)cc1,0,.,.,.,.,.
Cc1ccc(C(=O)CSc2nnc(-c3cccnc3)n2N)cc1,28,1,-2,36,.,.
COc1cccc(CNC(=O)[C@H]2CCCN2C(=O)[C@H]2CCCN2C(=O)c2ccc(C)cc2)c1,.,22*,.,.,-2,-10
CC(C)C#Cc1ccc2c(c1)O[C@H](CN(C)S(C)(=O)=O)[C@@H](C)CN([C@H](C)CO)S2(=O)=O,-4,.,.,.,.,.
COc1ccccc1NC(=O)N[C@H]1CC[C@H](CCNC(=O)c2ccc3c(c2)OCO3)O[C@@H]1CO,11,.,.,.,.,.
NNC(=S)NCc1ccc2c(c1)OCO2,3,20*,-3,31,10,-6
NC(=Nc1nc(-c2ccccn2)cc2ccccc12)c1ccccn1,25,21*,-4,.,-3,-12
O=C1CN(C(=O)c2cc([N+](=O)[O-])ccc2Cl)C(c2ccccc2)c2cc(F)ccc2N1 (stereo not drawn),.,31*,4,7,6,-7
Nc1[nH]n(-c2ccccc2)c(=O)c1N=Nc1ccccc1,14,23*,-6,12,33*,6.3*
Oc1ccccc1/C=N/NC(=S)NC1CC2C=CC1C2 (stereo not drawn),64*,27*,0,-1,21*,6.2*
COc1ccc(O)c(/C=N/NC(=S)Nc2cccc(S(=O)(=O)N(C)C)c2)c1,65*,24*,0,-5,11,12*
O=C(Nc1ccc(-c2noc(-c3ccccc3F)n2)cc1)c1cccs1,-4,21*,-1,7,-6,-3
CCOc1ccccc1Nc1nc(N)nc(CSc2nccc(C)n2)n1,3,-3,-3,28,.,.
COc1ccccc1NC(=O)NNC(=O)c1cc2ccccc2cc1O,6,27*,2,16,20*,6
C[C@H](CO)N1C[C@H](C)[C@H](CN(C)CC2CC2)OCCCC[C@H](C)Oc2ccc(NS(=O)(=O)c3cn(C)cn3)cc2C1=O,-4,.,.,.,.,.
CCC1(c2ccccc2)NC(=O)N(CC(=O)Nc2ccc(S(=O)(=O)N3CC(C)CC(C)C3)cc2)C1=O (stereo not drawn),0,-31,1,30,.,.
CO[C@H]1CN(C)C(=O)c2ccc(NS(=O)(=O)c3ccccc3C)cc2OC[C@@H](C)N(S(C)(=O)=O)C[C@@H]1C,-2,.,.,.,.,.
Cc1nc2ccccn2c1C(=O)N=Nc1c(O)n(CCC(C)C)c2ccccc12,.,22*,-4,9,-5,-10
O=C(N/N=C/c1ccc2c(c1)OCO2)c1ccc2c(c1)OCCO2,-2,-1,-2,16,.,.
O=C(N/N=C/c1c(F)cccc1Cl)C1CC1,-4,6,2,21,.,.
Cc1noc(C)c1S(=O)(=O)N(C)C[C@@H]1OCCCC[C@@H](C)Oc2ccc(NS(=O)(=O)c3cn(C)cn3)cc2C(=O)N([C@H](C)CO)C[C@@H]1C,-13,.,.,.,.,.
COc1cccc(OC)c1C(=O)NCCc1ccccc1,-9,21*,-2,9,-7,-7
CCOC(=O)CCNC(=O)N1CCCC(CCC(=O)N(C)CCc2ccccn2)C1 (stereo not drawn),.,24*,2,-4,0,-10
O=C(N/N=C\c1ccncc1)c1ccccc1O,5,2,1,21,.,.
Cc1[nH]c(=O)[nH]c(=O)c1/C=N/NC(=O)CCCCCNC(=O)OC(C)(C)C,20,4,1,-2,.,.
O=c1c2ccccc2ncn1-c1ccc([N+](=O)[O-])cc1[N+](=O)[O-],0,-6,-1,18,.,.

# Source: PubChem
